Dicer inh: human Dicer pre-microRNA cleavage inhibition; Q9UPY3; cat-ELCCA pre-miR-21 Dicer processing, chemiluminescence; hits give high values; z-score at 25 µM; 47,000 tested, 6% active; AID 1347074; in the data active = z-score above about 3, passing the limit was not always enough;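 also: plate controls were vehicle for no effect and no enzyme for full effect; higher signal means more uncleaved substrate so more Dicer inhibition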
Numbers without * were called inactive. Shown is part of a subset that was picked to be rich in hits.

SMILES	Dicer inh
CN(C)CCC(c1ccccc1)c1ccccn1 (centres undefined)	-0.19
O=S(=O)(NC1CCN(Cc2ccccc2)CC1)c1cc(Cl)c(Cl)cc1Cl	-1.3
Cc1ccc(Oc2ccc3nnc(-c4ccccc4)n3n2)cc1C	-0.38
COc1ccc(-c2ccc3c(n2)sc2c(O)cc(=O)[nH]c23)cc1OC	-1.4
Nc1ccc2nc(-c3ccccc3)oc2c1	4*
Cc1nc(-c2ccc(-c3ccccc3)cc2)cs1	0.49
COc1ccc(C(=O)/C=C/Oc2ccc(Cl)cc2)cc1	4.4*
COc1ccc(C2C3C(=O)NC(=O)C3ON2c2ccccc2)cc1 (centres undefined)	-0.09
O=C1OCCC1Sc1nnc(-c2ccccc2Cl)o1 (centres undefined)	0.93
CCN(CC)CCn1c(-c2ccc(OC)cc2)nc(=S)c2c1CC(C)(C)OC2	0.56
Cn1cccc1CNCc1cccnc1	1.6
CC(C)(C)c1ccc(OC(=O)c2ccc3nsnc3c2)cc1	2.1
O=C(CCCSc1nc(-c2ccco2)cc(C(F)(F)F)n1)NCc1cccs1	0.14
CCOC(=O)CSC(=S)Nc1ccc(C)cc1C	0.37
CC1CN=C(N(C(=O)Nc2cccc(Cl)c2)C2CCCCC2)S1 (centres undefined)	-0.67
CCOC(=O)c1c(C)n(-c2ccccc2)c2ccc(OC)cc12	0.05
COc1ccccc1NC(=S)NC1CC2CCC1C2 (centres undefined)	-0.31
CN1C[C@H](C(=O)N[C@]2(C)O[C@@]3(O)[C@@H]4CCCN4C(=O)[C@H](Cc4ccccc4)N3C2=O)CC2c3cccc4[nH]cc(c34)C[C@H]21 (mixture of isomers)	-0.77
Cc1sc2nc(C)n(/N=C/c3cccs3)c(=O)c2c1C	1.9
CC(NC(=O)OC(C)(C)C)C(=O)NCc1ccccc1 (centres undefined)	-0.32
N#Cc1c(N2CCOCC2)nsc1-c1ccccc1Cl	0.25
O=C1CC(c2cccc(Cl)c2)Cc2nc(NCc3ccco3)ncc21 (centres undefined)	2.3
CSc1ccc(C2c3c(oc4ccc(F)cc4c3=O)C(=O)N2c2ccc(C)cn2)cc1 (centres undefined)	-0.95
N#CCCN(Cc1ccccc1)C(=S)Nc1cccc(C(F)(F)F)c1	1.1
COC(=O)c1cc(-c2cc(OC)ccc2OC)no1	0.69
SMILES	Dicer inh
O=C(Nc1cc(-c2nc3cc(Cl)ccc3o2)ccc1Cl)c1ccc([N+](=O)[O-])o1	1.3
CC(O)CNc1nc2c(c(=O)n(Cc3ccccc3)c(=O)n2C)n1C (centres undefined)	0.15
CC1(C(=O)O)C2C=CC3(CN(c4ccccc4)C(=O)C31)O2 (centres undefined)	5.3*
Nc1ncnc2c1ncn2CCc1ccccc1	-0.86
Cc1c2c(=O)[nH]ncc2c(-c2ccccc2)n1-c1ccc([N+](=O)[O-])cc1	-0.76
Oc1ccccc1-c1nc(-c2ccccc2)no1	0.04
Nc1nc(-c2ccccc2O)cs1	4.5*
O=C1CC2(CCCC2)C(=O)N1c1ccc(S(=O)(=O)Nc2ccc(Cl)cc2Cl)cc1Cl	-0.58
COc1ccc(C(=O)/C=C/Sc2cc(Cl)ccc2Cl)cc1	-0.17
COc1cccc(C2Nc3cccc4cccc(c34)N2)c1O	0.69
Cc1[nH]c2ccccc2c1C(=O)CSc1nnc(-c2cccs2)n1C	0.7
COc1cc2c(C(=O)O)c(C)n(-c3ccccc3)c2cc1Br	3.1*
O=c1c(-c2ccccc2)coc2c(CN3CCCCC3)c(O)ccc12	0.61
COc1ccc(C2c3c(oc4ccc(F)cc4c3=O)C(=O)N2Cc2ccc3c(c2)OCO3)cc1OC (centres undefined)	1.5
O=C1C(=O)C(c2ccccc2)C(=O)C1c1ccccc1 (centres undefined)	1.6
O=C(O)Cn1cnc(-c2ccc(F)cc2)c1	1.4
NNC(=O)c1sc2nnc(-c3ccccc3)c(-c3ccccc3)c2c1N	0.93
O=C1SC(Nc2ccccc2)C(=O)N1c1ccccc1 (centres undefined)	1.3
CC(C)(C)C(=O)NC(=O)Nc1cc(C(F)(F)F)ccc1Cl	4.1*
Fc1ccc(Cn2ccnc2-c2ccc(C(F)(F)F)cc2)cc1	0.67
O=C(O)c1cnn2c1NC(c1ccccc1)CC2C(F)(F)F (centres undefined)	3.1*
Cc1ccc(NS(=O)(=O)c2ccc(S(N)(=O)=O)cc2)cc1	-1.7
FC(F)(F)Oc1ccccc1NCn1nnc2ccccc21	3.6*
Cc1ccc(Nc2nc(-c3ccc(O)cc3)cs2)nc1	4.4*
Cc1cc(C)c(C(=O)CC2(O)C(=O)Nc3ccc(C)cc32)c(C)c1 (centres undefined)	1.2
COC(=O)Cn1cc(C(=O)c2ccccc2)c2ccccc21	3.6*
COc1ccc2c(c1)C(C)CC(C)(C)N2C(=O)CSc1ncccn1 (centres undefined)	4.2*
Cc1cc(C)n2ncc(/C(N)=N/OC(=O)Nc3ccccc3)c2n1	1.2

Compound activity as filed in PubChem.
